Sampled rows, rich in hits. Any-hit rate of the full collection: about 19%.
TDP1 cell CPT = DT40-hTDP1 cell growth loss with CPT. chicken DT40 Tdp1-/-;hTDP1 cells + 20 nM CPT, ATP luminescence, 48 h. Potency, µM (top dose mostly 46.2 µM), for the others: at the top dose activity change, negative = growth inhibition, actives largely listed as inhibitors. 420,000 compounds, 12% hits. AID 686979; further: potency means the concentration at half of the fitted maximal effect; nearly all actives have a fitted effect of over 55% in size
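Chicken DT40 Tdp1-/- cells complemented with human TDP1, 400 cells/well, exposed to compounds plus 20 nM camptothecin for at least 48 h at 37 C; viability read as ATP content by CellTiter-Glo luminescence.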
IL-1B inflam inh = blocks inflammasome-driven IL-1 beta release. activity change, % at 57.5 µM. 360,000 compounds, 4.7% hits. THP-1 LPS/ATP IL-1B secretion, AlphaLISA, 16 h; stronger effect = lower value; in the data active means activity change below about -50%; inconclusive means mostly about -30% to -49%
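THP-1 cells pretreated 1 hr with compounds (up to 57.5 uM final), then stimulated with LPS (250 ng/mL final) plus ATP (1.25 mM final); secreted IL-1B measured by AlphaLISA after 16 hr, decreased signal indicating inhibition.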
HT1080 IDH1KD tx = toxicity to HT-1080 IDH1 knockdown cells (counter line). HT-1080 IDH1 knockdown viability, ATP luminescence, 48 h. Potency, µM (top dose mostly 46.1 µM), for the others: at the highest dose activity, negative = toxicity, most hits filed as cytotoxic. 360,000 compounds, 2% hits. AID 686971;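 further: potency means the concentration at half of the fitted maximal effect; 0% = DMSO wells and -100% = cell-free medium wells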
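Luminescent ATP read-out (CellTiter-Glo, 10 min at room temperature) after 48 h compound exposure at 37 °C gave viability of IDH1-knockdown HT-1080 cells. Activity was normalised to DMSO and cell-free wells, then fitted as concentration-response curves.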
HT1080NT lethal = kills 2HG-producing HT-1080-NT fibrosarcoma cells; HT-1080-NT fibrosarcoma viability, CellTiter-Glo ATP luminescence, 48 h; Potency, µM (highest dose often 46.1 µM), for inactives: top-dose activity, negative = less viability, most hits filed as cytotoxic; AID 686970; 360,000 compounds, 1.6% hits;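 further: NT is the 2HG producing partner of a matched IDH1 knockdown line; potency means the concentration at half of the fitted maximal effect; 0% = DMSO-treated cells and -100% = media-only wells without cells; nearly all actives have a fitted effect of over 55% in size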
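HT-1080-NT fibrosarcoma cells (2HG-overproducing), 750 cells/well in RPMI with 5% FBS, dosed after 2 h and incubated 48 h at 37C. CellTiter-Glo luminescence normalized to DMSO and no-cell wells; concentration-response curves fitted and classed.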
DT40 TDP1 no CPT = qHTS for Inhibitors of human tyrosyl-DNA phosphodiesterase 1 (TDP1): qHTS in cells in absence of CPT; DT40 Tdp1-/- hTDP1 cells, no CPT, ATP luminescence, 48 h; Potency, µM (highest dose often 46.2 µM), for inactives: at the top dose activity change, negative = growth inhibition, actives largely listed as inhibitors; 420,000 compounds, 15% hits; further: potency means the concentration at half of the fitted maximal effect; nearly all actives have a fitted effect of over 55% in size
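No-CPT arm: Tdp1-/-;hTDP1 DT40 cells (400/well) plus compounds, incubated ≥48 hr at 37 °C. Readout CellTiter-Glo luminescence.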
* marks the source's active call; other numbers are inactive results; ? = inconclusive; · = not tested or not shown; [ ] = remark or other dose. Unless noted, the call rests on the fitted dose curve; in most records, active means well fitted curve in the direction sought with a large enough effect; inconclusive means small, poorly fitted or top-dose-only effect, or another doubt; inactive means no such curve, though single readings can be large; an effect the other way counts as inactive or inconclusive. Unless noted, on the % scale 0 is the no-effect control and ±100 the full control effect.

SMILES	TDP1 cell CPT	IL-1B inflam inh	HT1080 IDH1KD tx	HT1080NT lethal	DT40 TDP1 no CPT
CN(C)C1=NC[C@H](Cc2ccccc2)N1CCCC1CCCCC1	7.3µM*	?	?	-16%	6.5µM*
O=C(Nc1ccccc1)Nc1cccc(-c2nnco2)c1	-4%	9	0%	20%	?
COc1ccc(-n2c(=O)c3c4c(sc3n(C)c2=O)CN(C(C)=O)CC4)cc1	8%	·	·	·	12%
CN(C)c1ccc(C(=O)N2CCCC(CCC(=O)N3CCN(c4ccccn4)CC3)C2)cc1 (stereo unspecified)	?	-10	2%	0%	?
CCOc1ccc(S(=O)(=O)Nc2nc3ccccc3nc2Cl)cc1	?	61	0%	-1%	21µM*
CC(C)(C)c1ccc(C(=O)C=[N+]=[N-])cc1	26µM*	8	19%	17%	15µM*
CCOc1cccc(C(=O)Nc2ccc(-c3nc4cc(C)cc(C)c4o3)cc2)c1	-11%	·	·	·	-5%
Cc1ccc(CSC2=CS(=O)(=O)c3ccccc3N2)cc1	?	-6	-20%	-19%	?
CCCc1nc2c(Cl)cc(C(F)(F)F)cn2c1Cc1ccc(OC)cc1C	21µM*	44	-12%	-25%	16µM*
CCN(Cc1ccccc1)S(=O)(=O)CCNC(=O)c1ccc(OC)cc1	9%	-17	3%	17%	-27%
O=C(COc1ccc(Br)cc1)NCCCNC(=O)c1cccnc1	?	-12	10µM*	?	?
COc1cc(NC(=O)c2nccnc2N)cc(C(=O)Nc2cccc(C(F)(F)F)c2)c1	?	58	?	?	?
CCOc1cc(C(=O)Nc2ccc(-c3nc4ccccc4s3)cc2Cl)cc(OCC)c1OCC	?	·	·	·	23µM*
O=C(CSc1oc(-c2ccc(F)cc2)nc1S(=O)(=O)c1ccccc1)c1ccc(Cl)cc1	10µM*	·	·	·	9.2µM*
CC(=O)NC(CC(=O)Nc1cccc(S(=O)(=O)N2CCCCC2)c1)c1ccccc1 (stereo unspecified)	?	11	10%	9%	?
O=C(Cc1ccc(F)cc1)Nc1ccccc1N1CCCC1	?	0	12%	0%	?
O=c1oc2ccc(Cl)cc2cc1-c1nnc(Nc2cccc(C(F)(F)F)c2)s1	?	-7	8%	-3%	2.6µM*
CN(C)c1ccc(-c2nc(NCCc3cnc[nH]3)c3ccccc3n2)cc1	13µM*	·	·	·	?
COc1ccc(/C=C/C(=O)Nc2cccc(S(=O)(=O)NC3=NCCCCC3)c2)cc1OC	15µM*	-16	-12%	0%	8.2µM*
CC(C)CCNC(=O)C1CCN(Cc2cccc(OCc3ccccc3)c2)CC1	-20%	-57*	23µM*	?	?
COc1ccc(C23CC4CC(CC(C4)C2)C3)cc1C(=O)NCCN(C)C	21µM*	-13	?	?	8.2µM*
CC(=O)C1=C(C)N(c2ccccc2)C(=O)C1(NS(=O)(=O)c1ccc(N)cc1)C(F)(F)F (stereo unspecified)	14%	18	1%	-2%	-5%
CCCCN(C(=O)c1ccc(N2CCCC2=O)cc1)c1c(N)n(CCC)c(=O)[nH]c1=O	-15%	-11	0%	2%	6.5µM*
CCCc1nc(-c2cc3ccc(C)cc3[nH]c2=O)no1	-27%	-4	5%	2%	-6%
c1ccc(-c2csc(-c3nc4ccccc4[nH]3)n2)cc1	17µM*	·	·	·	27µM*
SMILES	TDP1 cell CPT	IL-1B inflam inh	HT1080 IDH1KD tx	HT1080NT lethal	DT40 TDP1 no CPT
O=C(O)c1ccccc1C(=O)N1CCN(Cc2ccc3c(c2)OCO3)CC1	10%	29	18%	18%	24%
O=C(NC1CCCCC1)C(c1cccs1)N(CCCN1CCOCC1)C(=O)c1ccc(-c2ccccc2)[nH]1 (stereo unspecified)	?	0	?	?	15µM*
Cc1ccccc1Nc1ccc(S(=O)(=O)N2CCOCC2)cc1[N+](=O)[O-]	?	?	-10%	-3%	?
CCCc1cc(=O)oc2cc(OCC(=O)NCCCN3CCOCC3)c(Cl)cc12	?	-9	-1%	-9%	?
COc1cccc(/C=N/NC(=O)C(=O)N2CCCC2)c1O	?	117	-19%	?	16µM*
COC(=O)c1ccccc1NN=Nc1ccccc1[N+](=O)[O-]	0%	-13	10%	9%	-11%
COc1ccc(CN2CC(=O)N(c3ccc(Cl)cc3)C2=S)cc1OC	?	?	-13%	-10%	?
CN1CCN(c2ccc(CNS(=O)(=O)c3ccc(Cl)cc3)cc2)CC1	?	-2	20%	10%	12µM*
Cc1ccc(-c2nc(CSCC(=O)NCCCN3CCOCC3)c(C)o2)cc1	-1%	-17	-7%	-6%	9%
CCCc1cc(C(=O)N(C)CC(=O)Nc2ccc(OCC)c(OCC)c2)sc1C	13%	-13	-3%	-6%	?
Nc1ccn(C2C=CC(CO)O2)c(=O)n1 (stereo unspecified)	-12%	·	-1%	3%	8%
O=C(CS(=O)(=O)c1ccccc1)Nc1nc(-c2ccccc2)cs1	?	-5	-3%	-3%	?
COc1ccccc1NS(=O)(=O)c1cc(NC(=O)Nc2ccccc2)ccc1N1CCCCC1	18µM*	12	7%	4%	18µM*
O=C(NCc1ccc2c(c1)CCN2C(=O)c1ccc(F)cc1)c1ccco1	21µM*	·	·	·	?
O=C(NCc1ccccc1)C(c1ccc(-c2ccccc2)cc1)n1c(=O)c(-c2ccco2)nc2ccccc21 (stereo unspecified)	?	-3	?	?	?
COc1ccc(NC(=O)c2cc(C3CCCCN3C(=O)OCc3ccccc3)on2)c(C)c1 (stereo unspecified)	?	-27	-28%	-5%	?
CN(C(=O)c1ccccc1C(=O)OCC(=O)Nc1cccc(Br)c1)c1ccccc1	-21%	14	-17%	-3%	-30%
COc1ccc(CCNC(=O)c2ccc(-c3ccc([N+](=O)[O-])cc3)o2)cc1OC	18µM*	?	-24%	-20%	?
CC(C)(C)OC(=O)NCCCCCNC(=O)c1nc[nH]c1C(=O)N1CCN(C(=O)OC(C)(C)C)CC1	?	5	5%	-2%	16µM*
COc1ccc(S(=O)(=O)N2CCOCC2)cc1NC(=O)Cc1ccsc1	1%	20	16%	11%	-5%

Compound activity as filed in PubChem.
